# Assay results published in PubChem BioAssay (EPA / NIEHS).
# Records with an inconclusive call do not appear. The source made the active and inactive calls. Rule for the calls: active = hit-call score of the fitted dose curve at least 0.9, where 1 is the maximum; inconclusive = response in the unintended direction; inactive = score below 0.9.
# Columns and labels:
# [1] = STM_H9_NormalizedViability: Cytotoxicity Assessment at 120 hours in the Stemina devTOX quickPredict H9 human embryonic stem cell (hESC)-based Assay (AID 2283784)
# In short: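 Pluripotent H9 cells dosed, fresh medium plus compound q24h → cell layer read by CellTiter-Fluor → RFU blank-corrected, normalized to DMSO 0.1% mean. Loss-of-signal fit, DMSO as baseline.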
# [2] = ACEA_ER_AUC_viability: ACEA Biosciences xCELLigence Real-Time Cell Analysis on Estrogen Receptor Agonism for Viability (AID 2283782);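 note: continuous compound exposure with impedance area under curve over 80 h; hit means loss of impedance signal meaning reduced cell growth or viability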
# In short: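 T-47D; phenol red-free RPMI1640 + 10% CS-FBS; 8 conc., 1:4 serial, max 100 uM final, ≤0.5% DMSO; n = 2; continuous exposure; impedance monitored to 80 h post-dose; AUC vs DMSO.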
# AR (gene 367) = AR (gene 367) (UniProt P10275); experiment: ACEA_AR_antagonist_80hr: ACEA Biosciences xCELLigence Real-Time Cell Analysis on Androgen Receptor Antagonism for Proliferation (AID 2283787);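 note: 22Rv1 human prostate cancer cells with growth followed by electrical impedance; hits lower the impedance growth signal relative to DMSO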
# Chain of AR (gene 367) (P10275 whole entry, looked up): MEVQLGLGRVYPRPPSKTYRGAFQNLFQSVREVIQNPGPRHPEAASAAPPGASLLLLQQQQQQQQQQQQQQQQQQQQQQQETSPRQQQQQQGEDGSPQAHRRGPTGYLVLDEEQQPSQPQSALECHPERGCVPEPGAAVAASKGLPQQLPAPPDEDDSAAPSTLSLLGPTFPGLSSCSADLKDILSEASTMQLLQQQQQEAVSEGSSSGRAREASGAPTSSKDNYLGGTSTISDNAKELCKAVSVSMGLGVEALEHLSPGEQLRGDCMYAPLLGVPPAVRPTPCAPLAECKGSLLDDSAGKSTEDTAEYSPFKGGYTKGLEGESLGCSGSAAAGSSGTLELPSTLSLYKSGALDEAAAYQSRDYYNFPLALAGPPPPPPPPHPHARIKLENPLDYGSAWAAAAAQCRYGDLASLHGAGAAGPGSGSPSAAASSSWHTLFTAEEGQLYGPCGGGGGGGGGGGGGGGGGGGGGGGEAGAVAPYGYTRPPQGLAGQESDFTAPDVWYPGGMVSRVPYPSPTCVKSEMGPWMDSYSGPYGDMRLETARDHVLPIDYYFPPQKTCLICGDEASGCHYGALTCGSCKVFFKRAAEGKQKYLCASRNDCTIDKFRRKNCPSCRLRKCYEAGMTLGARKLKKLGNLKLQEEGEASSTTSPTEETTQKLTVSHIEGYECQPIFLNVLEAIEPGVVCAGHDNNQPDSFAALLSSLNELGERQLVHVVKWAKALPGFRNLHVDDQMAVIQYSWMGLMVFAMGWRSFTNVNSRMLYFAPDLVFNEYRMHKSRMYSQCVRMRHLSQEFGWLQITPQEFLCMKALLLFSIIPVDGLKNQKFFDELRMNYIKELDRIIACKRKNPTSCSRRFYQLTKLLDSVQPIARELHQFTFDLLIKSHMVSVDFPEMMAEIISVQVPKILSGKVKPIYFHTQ
# In short: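 Growth-kinetic antagonist readout in 22Rv1 cells, taken 80 h after continuous compound exposure. Activity fitted as signal loss relative to DMSO negative control.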
compound,measurement,setting,value
CCCc1cc(=O)[nH]c(=S)[nH]1,outcome,[1],inactive
CNC(=O)[C@H]1O[C@@H](n2cnc3c(NCc4cc(Cl)ccc4OCc4cc(C)no4)ncnc32)[C@H](O)[C@@H]1N,outcome,[2],inactive
same,outcome,AR (gene 367),inactive
Oc1ccc2ccccc2c1N=Nc1ccccc1,AC50,[1],0.992 µM (active)
CCCCc1ccc2c(n1)[C@@H](c1ccc(OC)cc1C[C@H](C)C(=O)O)[C@H](C(=O)O)[C@H]2c1ccc2c(c1)OCO2,outcome,[1],inactive
CN[C@H]1CC[C@@H](c2ccc(Cl)c(Cl)c2)c2ccc(S(N)(=O)=O)cc21,AC50,[2],10.9 µM (active)
same,AC50,AR (gene 367),13.1 µM (active)
COCCOC[C@H](CC1(C(=O)NC2CCC(C(=O)O)CC2)CCCC1)C(=O)Oc1ccc2c(c1)CCC2 (some centres undefined),AC50,AR (gene 367),18.2 µM (active)
CCCCCC(=O)O,outcome,AR (gene 367),inactive
